According to PubChem BioAssay AID1376 (SRMLSC, 2008):
In all, about 220,000 compounds went through this assay and about 530 (0.24%) were called active. Many of the other results were omitted from the sample, so actives are more common in it than they were. Entries with a potency or affinity are not part of this list. A number with no mark means an inactive call. No stated cut-off is given here; in the data, active means inhibition above about 13%; inconclusive means no clear call, values can overlap the other calls; inactive means below that.

target: Bifunctional protein GlmU (Mycobacterium tuberculosis (strain ATCC 25618 / H37Rv)) (UniProt P9WMN3); test: inhibition of mycobacterial GlmU enzyme – biochemical, glucosamine-1-phosphate acetyltransferase (AID 1376);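 further: 0% = complete reaction with vehicle and 100% = reaction without substrate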; conditions: M. tuberculosis GlmU acetyltransferase enzyme assay; active compounds read high;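 tested at 30 µM in the primary screen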
Sequence (P9WMN3 whole entry, looked up): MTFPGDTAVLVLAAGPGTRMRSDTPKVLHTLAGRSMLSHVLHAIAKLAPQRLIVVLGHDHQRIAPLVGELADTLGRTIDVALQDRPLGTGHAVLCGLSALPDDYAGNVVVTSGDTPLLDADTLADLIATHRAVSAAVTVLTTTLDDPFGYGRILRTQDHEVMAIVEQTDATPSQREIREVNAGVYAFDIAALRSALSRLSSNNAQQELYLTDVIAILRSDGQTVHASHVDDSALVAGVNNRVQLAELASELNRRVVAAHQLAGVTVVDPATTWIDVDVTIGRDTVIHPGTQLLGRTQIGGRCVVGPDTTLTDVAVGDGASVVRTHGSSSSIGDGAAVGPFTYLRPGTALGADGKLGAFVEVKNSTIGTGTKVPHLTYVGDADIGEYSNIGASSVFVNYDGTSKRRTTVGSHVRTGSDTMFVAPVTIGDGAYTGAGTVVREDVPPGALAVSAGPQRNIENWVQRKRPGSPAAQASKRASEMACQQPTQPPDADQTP

Row | SMILES | inhibition
1 | COc1ccc(NC(=O)CN2CCN(CC(=O)Nc3ccccc3F)CC2)cc1OC | -7.08%
2 | COc1cc2c(cc1NS(=O)(=O)N1CCCC1)oc1ccccc12 | 1.9%
3 | CC(=O)CC(c1ccc([N+](=O)[O-])cc1)c1c(O)c2ccccc2oc1=O (stereo unspecified) | 1.67%
4 | COc1ccc(C(=O)NC(=S)Nc2nc(C)cc(C)n2)cc1Br | 13.4% (active)
5 | COC(=O)Cc1c(O)ccn(Cc2ccc3c(c2)OCO3)c1=O | -0.24%
6 | CC(OC(=O)c1cccs1)C(=O)NCc1cccs1 (stereo unspecified) | -4.58%
7 | N#Cc1ccc(N=c2ssnc2Cl)cc1 | 18.4%
8 | O=C1NC(=O)N(c2ccccc2)C(=O)/C1=C\c1ccc([N+](=O)[O-])o1 | 16.7%
9 | Cc1ccc(-n2c(COc3cccc(C)c3)n[nH]c2=S)cc1 | 1.39%
10 | CC(C1CC2CCC1C2)n1c(-c2ccco2)n[nH]c1=S (stereo unspecified) | -2.34%
11 | O=C(CSc1nnc(Cc2cccs2)n1-c1ccc(Cl)cc1)NCc1ccc2c(c1)OCO2 | 12.9% (active)
12 | Nc1ccccc1NC1=CC(=O)CC(c2ccccc2)C1 (stereo unspecified) | 2.07%
13 | COCCn1c(SCC(=O)c2[nH]c(C)c(C(C)=O)c2C)nc2ccccc21 | 3.37%
14 | Cc1noc(C)c1COC(=O)CCOc1ccccc1 | 13.2% (active)
15 | Cc1cc(N2CCN(S(=O)(=O)c3ccccc3)CC2)c2ccccc2n1 | -2.32%
16 | COc1ccc(/C=C/C(=O)OCC(=O)NC(=O)NC(C)(C)C)cc1 | 1.36%
17 | Cc1c(NC(=O)c2ccc(S(=O)(=O)N(C)c3ccccc3)cc2)c(=O)n(-c2ccccc2)n1C | -6.06%
18 | CN(C)C(=O)CSc1ncnc2scc(-c3ccccc3)c12 | 2.78%
19 | COc1ccccc1OCCCCN1CCN(C(c2ccccc2)c2ccccc2)CC1 | -0.89%
20 | COc1cc(C(Nc2ccc(S(=O)(=O)NCC3CCCO3)cc2)C(=O)NC(C)(C)C)cc(OC)c1OC (stereo unspecified) | 13.6% (active)
21 | Cc1cccc(-n2c(-c3ccco3)nc3ccccc3c2=O)n1 | -2%

Row | SMILES | inhibition
22 | C=CCOC(=O)C1=C(C)N(C)C(=O)NC1c1cc2c(cc1Br)OCO2 (stereo unspecified) | 0%
23 | C=CC1CN2CCC1CC2c1[nH]c2ccccc2c1CCO (stereo unspecified) | -1.33%
24 | Cc1nccn1CCCN1C(=O)OC2(CCCCC2)C1(C)O (stereo unspecified) | -0.12%
25 | O=c1[nH]c(=S)[nH]c(O)c1C(c1ccccn1)c1c(O)[nH]c(=S)[nH]c1=O | 9.35%
26 | COc1nc(OC)nc(Oc2ccc(Cl)cc2[N+](=O)[O-])n1 | -2.5%
27 | CN1CCc2nc(SCc3ccccc3Br)c(C#N)cc2C1 | -4.18%
28 | CCOC(=O)c1cnc2c(c(C)nn2C)c1Oc1ccccc1F | 3.91%
29 | CC(C)C(NC(=O)C1CCC(C(C)(C)C)CC1)C(=O)NCc1cccnc1 (stereo unspecified) | 5%
30 | CCc1nnc(NC(=O)CSc2nc(-c3ccccc3)nc3ccccc23)s1 | -1.88%
31 | CCCNC(=O)Cn1sc2nc(C)cc(C)c2c1=O | 9.09%
32 | CCOC(=O)C1=C(C)N(C)C(=O)NC1c1c(C)nn(-c2ccc(C)cc2)c1Cl (stereo unspecified) | 3.87%
33 | O=C(O)C1Nc2c(C(=O)N3CCOCC3)cccc2C2C=CCC12 (stereo unspecified) | 1.95%
34 | O=C(NC12CC3CC(CC(C3)C1)C2)c1cccnc1 | 2.68%
35 | CCN(C(=O)c1nn(-c2ccc(OC)cc2)c(=O)c2c1c1ccccc1n2C)c1ccc(OC)cc1 | -3.7%
36 | Cc1nonc1C(=O)N/N=C/c1cccc(O)c1 | -5.8%
37 | c1ccc(CCn2nnnc2C(c2cccnc2)N2CCN(c3ccccc3)CC2)cc1 (stereo unspecified) | -3.96%
38 | CC1(C)CC(=O)C2=C(C1)N(CCN1CCOCC1)C1=C(C(=O)CC(C)(C)C1)C2c1ccc(Cl)c([N+](=O)[O-])c1 | 4.94%
39 | CCOC(=O)C1=C2NC(=O)c3ccccc3N2C(=O)C1 | 13.7% (active)
40 | CNc1cc(Cl)c2nonc2c1[N+](=O)[O-] | 11.9%
41 | O=C(CN1CCN(Cc2ccccc2Cl)CC1)N/N=C/c1ccco1 | 2.34%
42 | COc1ccc(NCN2C(=O)CCC2=O)cc1 | 13.4% (active)

Row | SMILES | inhibition
43 | O=C1N=c2ccccc2=C1c1sc(Nc2ccc(O)cc2)nc1O | 6.45%
44 | COC(=O)c1ccc(OCCOc2ccccc2)cc1 | 14.7% (active)
45 | CCCCN(C)CCC(=O)Nc1ccc(F)c(F)c1 | 0.07%
46 | O=C(CCc1nc2ccccc2c(=O)[nH]1)OCc1ccc(Cl)cc1Cl | -1.63%
47 | CCOC(=O)C1CCN(C(=O)Nc2ccc3nc(-c4ccco4)c(-c4ccco4)nc3c2)CC1 | 11.1%
48 | CCCNC(=O)Cn1cnc2sc(C(=O)Nc3cc(OC)c(OC)c(OC)c3)c(C)c2c1=O | 1.29%
49 | O=C1CN=C(c2ccc(Br)cc2)c2oc3ccccc3c2N1 | 14.2% (active)
50 | Cc1ccccc1CSc1nnc(-c2ccco2)n1Cc1ccco1 | 1.77%
51 | COC(=O)Cc1ccc(NC(=S)NCCCO)cc1 | 13.5% (active)
52 | COc1ccc(OC)c(-c2oc3ccccc3c(=O)c2O)c1 | 0.78%
53 | COC(=O)Nc1ccc(S(=O)(=O)NCCCCCC(=O)O)cc1 | -5.41%
54 | CC(C)Oc1ccc(C2CC(=O)NC3=C2C(=O)CCC3)cc1 (stereo unspecified) | -5.28%
55 | Cc1cc(C(=O)O)ccc1-c1ccc(/C=C2\NC(=O)N(Cc3ccccc3Cl)C2=O)o1 | 5.89%
56 | CCOc1ccc(NC(=O)CSc2n[nH]c(N)n2)c([N+](=O)[O-])c1 | 0.6%
57 | CCC(=O)OCCNc1cc(Sc2nc3ccccc3[nH]2)c2nonc2c1[N+](=O)[O-] | 10.6%
58 | Cn1c(Cc2ccc3c(c2)OCO3)nnc1SCC(=O)N1CCc2ccccc2C1 | 1.71%
59 | N#CCCN(Cc1cccnc1)C(=S)NC(=O)C1CC1 | -4.01%
60 | CCCCNC(=O)CNC(=S)N(Cc1ccccc1)Cc1cccs1 | 4.12%
61 | CCOC(=O)C1CCN(c2nc(C)cc(C)c2C#N)CC1 | -1.41%
